TROY signal inh: TROY signaling inhibition; Q293 LMP1-TROYcd NF-kB luciferase reporter, 4 h; inhibition, % at 10 µM; 360,000 compounds, 0.98% hits; AID 1347056;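 active = compounds whose plate-normalised and pattern-corrected inhibition of the luciferase reporter signal at the single screening dose is 50% or more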
TRAIL sens C8: caspase-8 TRAIL sensitization; NB7+C8 cells + TRAIL, ATPlite viability luminescence; inhibition (viability loss, TRAIL sensitization), % at 10 µM; 360,000 compounds, 1% hits;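 active = compounds causing at least 50% loss of cell viability in the single-dose screen, relative to plate controls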
PPC-1+TRAIL kill: kills PPC-1 cancer cells in the presence of TRAIL. PPC-1 cells + TRAIL, ATPLite viability luminescence. cell killing (% activity), % at 4 µM or 5 µM. 220,000 compounds, 0.41% hits. AID 1443;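 active = cell killing above 50% in the first pass at 4 µM, then a duplicate retest at 5 µM averaging 50% or more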
HSP90 refold inh: inhibitors of HSP90 luciferase refolding in rabbit reticulocyte lysate | luciferase refolding luminescence, 3 h | inhibition, % at 5.6 µM | 290,000 compounds, 0.91% hits | AID 1789;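 active = inhibition above the screen-wide mean plus 3 SD, computed separately per campaign, cut at about 16% in these data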;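 note: inhibitors lower the luminescence because luciferase stays unfolded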
Platelet DG rel: platelet dense granule release activity; human platelet-rich plasma, SFLLRN dense granule ATP release, luminescence; inhibition, %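 (compounds screened at 7.5 µM in platelet-rich plasma)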; 300,000 compounds, 0.22% hits; AID 1663;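 active = mean replicate score, as percent of positive control, at or above 50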
TWEAK Fn14 block: blocks TWEAK-Fn14 interaction in a reporter cell assay; 360,000 compounds, 2% hits; AID 1159606; TWEAK-stimulated Fn14 reporter cells, luciferase luminescence, 8 h; inhibition, % at 10 µM; in the data active = inhibition above about 50%
Hits are given with their value. In the library only some 3.5% were active in any assay of this set; here they are far more common.

How did CC(=O)c1ccccc1NC(=O)CN1C(=O)NC2(CCCCCCC2)C1=O do in these assays?
TROY signal inh: inactive; TRAIL sens C8: inactive; TWEAK Fn14 block: inactive

How did O=C(CSc1c(Cl)cccc1Cl)NC1CCCc2ccccc21 (stereo not drawn) do in these assays?
TROY signal inh: inactive; TRAIL sens C8: inactive; PPC-1+TRAIL kill: inactive; HSP90 refold inh: inactive; Platelet DG rel: inactive; TWEAK Fn14 block: inactive

Results for CCCn1c(/C=C/c2ccccc2)nc2ccccc21 ?
TROY signal inh: inactive; TRAIL sens C8: 53; PPC-1+TRAIL kill: inactive; HSP90 refold inh: inactive; Platelet DG rel: inactive; TWEAK Fn14 block: inactive

Results for COc1ccc2[nH]c3c(N4CCN(Cc5ccc6c(c5)OCO6)CC4)ncnc3c2c1 ?
TROY signal inh: 51; TRAIL sens C8: inactive; PPC-1+TRAIL kill: inactive; HSP90 refold inh: inactive; Platelet DG rel: inactive; TWEAK Fn14 block: inactive

How did COCCNC(=O)Cn1nc(-c2ccccc2C)ccc1=O do in these assays?
TROY signal inh: inactive; TRAIL sens C8: inactive; HSP90 refold inh: inactive; Platelet DG rel: inactive; TWEAK Fn14 block: inactive

Results for CC(C)(C)NC(=O)CN(C(=O)C1CSC(=O)C1)c1ccc2c(c1)OCCO2 (stereo not drawn) ?
TROY signal inh: 54; TRAIL sens C8: inactive; PPC-1+TRAIL kill: inactive; HSP90 refold inh: inactive; Platelet DG rel: inactive; TWEAK Fn14 block: 61

How did CN1c2ccccc2C(=O)/C(=C\Nc2ccc(F)cc2F)S1(=O)=O do in these assays?
TROY signal inh: inactive; TRAIL sens C8: inactive; PPC-1+TRAIL kill: inactive; HSP90 refold inh: inactive; Platelet DG rel: inactive; TWEAK Fn14 block: inactive

How did Cc1cc(C)c(S(=O)(=O)N2CCOC23CCN(S(C)(=O)=O)CC3)c(C)c1 do in these assays?
TROY signal inh: inactive; TRAIL sens C8: inactive; TWEAK Fn14 block: inactive

How did Cc1ccc(NC(=O)c2sc3ccccc3c2Cl)nc1 do in these assays?
TROY signal inh: 52; TRAIL sens C8: 70; PPC-1+TRAIL kill: inactive; HSP90 refold inh: inactive; Platelet DG rel: inactive; TWEAK Fn14 block: 75

Results for Cc1ccc2nc(-c3cccnc3)oc2c1 ?
TROY signal inh: inactive; TRAIL sens C8: inactive; PPC-1+TRAIL kill: inactive; HSP90 refold inh: inactive; Platelet DG rel: inactive; TWEAK Fn14 block: inactive

How did CCOC(=O)c1ccc(NC(=O)c2cccc(S(=O)(=O)N3c4ccccc4CC3C)c2)s1 (stereo not drawn) do in these assays?
TROY signal inh: inactive; TRAIL sens C8: inactive; PPC-1+TRAIL kill: inactive; HSP90 refold inh: inactive; Platelet DG rel: inactive; TWEAK Fn14 block: 53.6

What do the screens show for `Cc1cc(C(=O)COC(=O)c2cccc(NS(C)(=O)=O)c2)c(C)n1CC1CCCO1` (stereo not drawn)?
TROY signal inh: 76; TRAIL sens C8: 59; TWEAK Fn14 block: 92

Results for O=C(Cc1ccc([N+](=O)[O-])cc1)Oc1ccccc1 ?
TROY signal inh: inactive; TRAIL sens C8: inactive; TWEAK Fn14 block: inactive

What do the screens show for `CCOc1ccc(NC(=O)c2ccc3c(c2)CCN3S(C)(=O)=O)cc1`?
TROY signal inh: inactive; TRAIL sens C8: inactive; HSP90 refold inh: inactive; Platelet DG rel: inactive; TWEAK Fn14 block: inactive

Results for C=C[C@]1(C)C=C2C(=O)C[C@H]3C(C)(C)CCC[C@]3(C(=O)O)[C@@]2(O)CC1 ?
TROY signal inh: inactive; TRAIL sens C8: inactive; TWEAK Fn14 block: inactive

Results for COc1ccccc1S(=O)(=O)c1ccccc1[N+](=O)[O-] ?
TROY signal inh: inactive; TRAIL sens C8: inactive; PPC-1+TRAIL kill: inactive; HSP90 refold inh: inactive; Platelet DG rel: inactive; TWEAK Fn14 block: inactive

Results for CCCCn1c2c(c(=N)c3c1CCC3)CCC2 ?
TROY signal inh: inactive; TRAIL sens C8: inactive; PPC-1+TRAIL kill: inactive; HSP90 refold inh: inactive; TWEAK Fn14 block: inactive

What do the screens show for `COc1cc2ncnc(NCc3ccc(C)o3)c2cc1OC`?
TROY signal inh: inactive; TRAIL sens C8: inactive; PPC-1+TRAIL kill: inactive; HSP90 refold inh: inactive; Platelet DG rel: inactive; TWEAK Fn14 block: inactive

How did COc1ccc(N2CCN(C(=O)CCC(=O)N3CCOc4ccc(Cl)cc43)CC2)cc1 do in these assays?
TROY signal inh: inactive; TRAIL sens C8: inactive; HSP90 refold inh: inactive; Platelet DG rel: inactive; TWEAK Fn14 block: inactive

How did O=C(Nc1cccc(C(F)(F)F)c1)C1Cc2c(-c3ccccc3)ccnc2O1 (stereo not drawn) do in these assays?
TROY signal inh: inactive; TRAIL sens C8: inactive; TWEAK Fn14 block: inactive

Results for CC1CN(CCCCSc2ccc(Cl)cc2)CC(C)O1 (stereo not drawn) ?
TROY signal inh: inactive; TRAIL sens C8: inactive; HSP90 refold inh: inactive; Platelet DG rel: inactive; TWEAK Fn14 block: 90

Screens (PubChem BioAssay)
